The record followed here is PubChem BioAssay (NCATS).

Assay [1] in a line: qHTS for Inhibitors of the Functional Ribonucleoprotein Complex (vRNP) of Lassa (LASV) Arenavirus: LASV Primary Screen - GLuc reporter signal (AID 1347082; calls by dose curve; tested in HEK293 reporter line; further: on the % scale 0 is the no-effect control and ±100 the full control effect; nearly all actives have a fitted effect of over 60% in size). A general note: Quantitative high-throughput screening tests each substance at several concentrations.
Assay [2] is described as follows: qHTS for Inhibitors of the Functional Ribonucleoprotein Complex (vRNP) of Lassa (LASV) Arenavirus: Viability assay - alamar blue signal for LASV Primary Screen (AID 1347083; calls by dose curve; tested in HEK293 reporter line; further: on the % scale 0 is the no-effect control and ±100 the full control effect; nearly all actives have a fitted effect of over 80% in size).
Assay [3] can be described thus: qHTS for Inhibitors of the Functional Ribonucleoprotein Complex (vRNP) of Lymphocytic Choriomeningitis Arenaviruses (LCMV): Viability assay - alamar blue signal for LCMV Primary Screen (AID 1347085; calls by dose curve; tested in HEK293 reporter line; further: on the % scale 0 is the no-effect control and ±100 the full control effect; nearly all actives have a fitted effect of over 80% in size).
In assay [4] the target is Nucleoprotein (Lymphocytic choriomeningitis virus (strain Armstrong)) (UniProt P09992). The experiment in a line: qHTS for Inhibitors of the Functional Ribonucleoprotein Complex (vRNP) of Lymphocytic Choriomeningitis Arenaviruses (LCMV): LCMV Primary Screen - GLuc reporter signal (AID 1347086). Further: on the % scale 0 is the no-effect control and ±100 the full control effect; nearly all actives have a fitted effect of over 70% in size.
Chain of Nucleoprotein (Lymphocytic choriomeningitis virus (strain Armstrong)) (P09992 whole entry, looked up): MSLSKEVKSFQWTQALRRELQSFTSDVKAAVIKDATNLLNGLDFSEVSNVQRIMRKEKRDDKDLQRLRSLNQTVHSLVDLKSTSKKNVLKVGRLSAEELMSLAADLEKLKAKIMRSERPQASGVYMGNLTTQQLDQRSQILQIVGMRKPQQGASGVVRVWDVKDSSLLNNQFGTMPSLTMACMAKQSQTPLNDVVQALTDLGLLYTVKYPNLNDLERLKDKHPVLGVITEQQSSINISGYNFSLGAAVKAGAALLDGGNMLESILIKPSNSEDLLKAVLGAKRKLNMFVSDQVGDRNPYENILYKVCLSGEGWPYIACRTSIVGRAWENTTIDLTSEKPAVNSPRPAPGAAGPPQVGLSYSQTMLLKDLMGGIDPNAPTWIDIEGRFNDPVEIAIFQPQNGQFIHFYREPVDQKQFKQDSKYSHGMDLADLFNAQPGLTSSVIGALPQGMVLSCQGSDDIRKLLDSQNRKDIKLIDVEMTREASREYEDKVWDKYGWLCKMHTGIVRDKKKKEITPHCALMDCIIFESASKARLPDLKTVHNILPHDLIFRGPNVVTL
The nature of assay [5]: KB-8-5-11 P-gp reporter qHTS against the NCATS DSHEA and TCM libraries (AID 1919977; active means well fitted curve in the direction sought with a large enough effect; an effect the other way counts as inactive or inconclusive; further: 0% is about no effect). In short, it runs like this: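 P-gp-overexpressing KB-8-5-11 cells (500/well) were plated in colchicine-free DMEM with 10% FBS, attached ~4 h, then exposed to substance titrations for ~72 h at 37C. Viability was read by CellTiter-Glo luminescence.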
Assay [6] has as its target Cytochrome P450 3A4 (Homo sapiens) (UniProt P08684). The experiment in a line: qHTS Assay for Inhibitors and Substrates of Cytochrome P450 3A4 (AID 884; active means well fitted curve in the direction sought with a large enough effect; an effect the other way counts as inactive or inconclusive; further: nearly all actives have a fitted effect of over 50% in size; further: potency means the concentration at half of the fitted maximal effect). In short, it runs like this: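 20 nM human CYP3A4 with 25 uM Luciferin-PPXE (at KM) in 200 mM KPO4, preincubated 10 min with compound; NADPH regeneration started a 60 min RT reaction. Luciferin detected by luminescence, normalized to 57 uM ketoconazole as full inhibition.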

Assay [7] shares this target. The assay is described as follows: qHTS Assay for Activators of Cytochrome P450 3A4 (AID 885; active means well fitted curve in the direction sought with a large enough effect; an effect the other way counts as inactive or inconclusive; further: nearly all actives have a fitted effect of over 65% in size). In short, it runs like this:
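20nM CYP3A4 + 25uM Luciferin-PPXE (=KM), 200mM KPO4; cpd 10 min RT; NADPH regen, 60 min RT; stop w/ detection buffer, 20 min; luminescence. Normalized to 57 uM ketoconazole.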

Assay [8] can be described thus: qHTS profiling of the MIPE4 collection as inhibitors of Plasmodium falciparum (DD2) proliferation (AID 743345; call rule not given here). The following applies: P. falciparum Dd2 in erythrocytes, SYBR Green DNA, 72 h; at 28.5 µM (top of the series) unless noted. In short, it runs like this:
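Erythrocytes infected with P. falciparum (0.3% parasitemia, 2.5% hematocrit) incubated with compounds 72 h at 37 C, 5% CO2. Lysis with saponin/Triton buffer containing SYBR Green I, overnight at room temperature in the dark; DNA fluorescence (485/535 nm) normalised to 0.29 uM artemisinin and DMSO.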

For assay [9], the target named is Nuclear receptor subfamily 1 group I member 3 (Homo sapiens) (UniProt Q14994). The experiment in a line: Primary qHTS for antagonist of constitutive androstane receptor (CAR) against the NCATS DSHEA and TCM libraries (AID 1794836; active means well fitted curve in the direction sought with a large enough effect; an effect the other way counts as inactive or inconclusive;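 further: HepG2 cells stably expressing hCAR with CYP2B6 luciferase reporter stimulated by CITCO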). In short, it runs like this: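 HepG2-CYP2B6-hCAR cells, attached 5 h, given compounds plus CITCO agonist […], incubated 24 h at 37 C. Luciferase luminescence read, multiplexed with CellTiter-Fluor viability (Ex/Em 405/540 nm).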
Chain of Nuclear receptor subfamily 1 group I member 3 (Homo sapiens) (Q14994 whole entry, looked up): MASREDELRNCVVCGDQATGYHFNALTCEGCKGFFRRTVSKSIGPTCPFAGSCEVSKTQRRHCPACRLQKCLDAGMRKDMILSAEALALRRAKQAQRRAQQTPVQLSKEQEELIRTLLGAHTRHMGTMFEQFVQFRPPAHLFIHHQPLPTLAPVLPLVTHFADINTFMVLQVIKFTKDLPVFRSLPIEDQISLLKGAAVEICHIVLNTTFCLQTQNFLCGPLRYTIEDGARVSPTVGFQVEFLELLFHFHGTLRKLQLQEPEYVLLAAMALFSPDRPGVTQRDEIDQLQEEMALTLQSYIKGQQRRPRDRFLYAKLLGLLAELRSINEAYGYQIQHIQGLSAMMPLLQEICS

Assay [10] can be described thus: qHTS assay for small molecule agonists of the antioxidant response element (ARE) signaling pathway (AID 651741; active means well fitted activation curve with a large enough effect in the signal ratio; the % refers to the signal ratio; further: % of control where 0% means no effect). In outline: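 HepG2 ARE-bla cells plated at 2,000 cells/well and incubated 5 h at 37 C/5% CO2 received 23 nL compound in DMSO. After 16 h at 37 C, LiveBLAzer B/G FRET substrate was applied for 2 h at room temperature and fluorescence read.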
Assay [11] is described as follows: Validation screen for inhibitors of Lassa infection (AID 463096). Further: on the % scale 0 is the no-effect control and ±100 the full control effect.
Assay [12] is described as follows: Inducers of the Endoplasmic Reticulum Stress Response (ERSR) in human glioma: Validation (AID 504836; active means well fitted curve in the direction sought with a large enough effect; an effect the other way counts as inactive or inconclusive; further: 0% is about no effect). In short, it runs like this:
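Stably transfected U87-MG glioma cells carrying a GRP78-based luciferase sensor; 16 h compound incubation. Luminescence end-point read 10 min after Bright-Glo addition at room temperature.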

The target of assay [13] is M-phase phosphoprotein 8 (Homo sapiens) (UniProt Q99549). The assay is described as follows: qHTS Validation Assay for Inhibitors for MPP8 Chromodomain Interactions with Methylated Histone Tails (AID 488949; active means well fitted curve in the direction sought with a large enough effect; an effect the other way counts as inactive or inconclusive; further: top concentration of the series differs between compounds; on the % scale 0 is the no-effect control and ±100 the full control effect; nearly all actives have a fitted effect of over 55% in size). In outline: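 MPP8 (50 nM) was preincubated with biotinylated H3(1-18)K9me3 peptide (50 nM) in PBS pH 7.4, 0.01% Tween-20 for 30 min at room temperature, then with compounds for 30 min; binding was detected by AlphaScreen.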
Chain of M-phase phosphoprotein 8 (Homo sapiens) (Q99549 whole entry, looked up): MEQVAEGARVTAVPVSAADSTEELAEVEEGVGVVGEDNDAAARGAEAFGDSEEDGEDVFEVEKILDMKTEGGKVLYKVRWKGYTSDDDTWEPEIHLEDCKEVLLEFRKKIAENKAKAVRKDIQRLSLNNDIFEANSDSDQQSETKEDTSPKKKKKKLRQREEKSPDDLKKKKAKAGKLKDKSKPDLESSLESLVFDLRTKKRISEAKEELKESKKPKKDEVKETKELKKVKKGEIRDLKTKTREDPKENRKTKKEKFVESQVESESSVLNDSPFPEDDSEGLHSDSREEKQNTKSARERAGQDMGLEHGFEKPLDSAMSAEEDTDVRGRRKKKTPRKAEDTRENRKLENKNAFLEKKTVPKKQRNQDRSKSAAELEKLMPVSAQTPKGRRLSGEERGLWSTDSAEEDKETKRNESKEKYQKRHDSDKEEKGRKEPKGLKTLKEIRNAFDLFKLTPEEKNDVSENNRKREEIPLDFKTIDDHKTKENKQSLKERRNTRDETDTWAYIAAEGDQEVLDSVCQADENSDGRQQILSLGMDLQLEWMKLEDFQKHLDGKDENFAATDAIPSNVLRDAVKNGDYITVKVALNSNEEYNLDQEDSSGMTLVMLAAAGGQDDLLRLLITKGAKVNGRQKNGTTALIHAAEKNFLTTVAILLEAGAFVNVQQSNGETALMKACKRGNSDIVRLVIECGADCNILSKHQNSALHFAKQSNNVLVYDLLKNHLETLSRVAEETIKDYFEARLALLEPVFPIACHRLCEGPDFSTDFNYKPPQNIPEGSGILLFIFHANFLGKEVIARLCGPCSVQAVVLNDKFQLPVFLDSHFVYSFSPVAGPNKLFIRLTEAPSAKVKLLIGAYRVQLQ

Results filed as inconclusive are left out. Calls of active or inactive are those of the source. Unless noted, the call rests on the fitted dose curve.

Chain of Cytochrome P450 3A4 (Homo sapiens) (P08684 whole entry, looked up): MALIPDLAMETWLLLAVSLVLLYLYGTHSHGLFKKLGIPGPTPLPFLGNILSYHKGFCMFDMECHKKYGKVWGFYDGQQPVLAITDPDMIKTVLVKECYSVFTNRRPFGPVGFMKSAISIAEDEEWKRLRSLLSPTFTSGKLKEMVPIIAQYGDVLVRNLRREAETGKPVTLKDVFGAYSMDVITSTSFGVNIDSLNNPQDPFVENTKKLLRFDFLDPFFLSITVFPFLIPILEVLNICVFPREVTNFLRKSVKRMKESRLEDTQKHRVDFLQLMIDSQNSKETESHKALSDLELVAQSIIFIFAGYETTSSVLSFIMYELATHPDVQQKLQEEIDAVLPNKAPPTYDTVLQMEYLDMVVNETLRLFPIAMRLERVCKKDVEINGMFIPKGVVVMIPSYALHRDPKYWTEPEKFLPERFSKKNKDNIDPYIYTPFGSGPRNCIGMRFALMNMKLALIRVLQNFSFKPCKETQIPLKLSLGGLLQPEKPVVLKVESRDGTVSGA

Consider `C=C(C)[C@H]1CC=C(CO)CC1`, for which the Potency entry in [1], in assay [2], in assay [3] and in assay [4] was “inactive” each time. In addition, in assay [5], the outcome was inactive.

As for `CC1=CCC(=C(C)C)CC1`, the Potency entry in assay [1], in assay [2], in [3] and in [4] was “inactive” in each case. For the same compound, in assay [5], the call was inactive.

On to `O=c1cc(-c2ccc(O)c(O)c2)oc2cc(O)cc(O)c12`, for which the Potency in assay [6] was 15.8 µM (active). Besides, the Potency entry in assay [7], in assay [1], in assay [2], in [3], in [4] and in assay [9] was “inactive” in each case. This compound came in with a parasite growth remaining, % of DMSO control (lower = more inhibition) in assay [8] of 89.2%. Moreover, the compound was called inactive in [5].

Consider `CCOC(=O)c1ccccc1N`, for which the Potency result in [6], in [10], in [1], in assay [2], in assay [3] and in assay [4] was “inactive” in each case.

As to `CCCCCC(=O)CC`, the Potency entry in assay [1], in assay [2], in [3], in assay [4] and in assay [9] was “inactive” each time. In addition, the compound was classed as inactive in assay [5].

Regarding `O=C(/C=C/c1ccc(O)c(O)c1)OCCc1ccccc1`, the Potency entry in assay [11], in assay [1], in assay [2], in assay [3] and in [4] was “inactive” in each case.

In the case of `C[C@@]12C[C@@]3(O)O[C@@H](O1)[C@]1(COC(=O)c4ccccc4)[C@@H]3C[C@@]12O[C@@H]1O[C@H](CO)[C@@H](O)[C@H](O)[C@@H]1O`, the Potency entry in assay [1], in [2], in assay [3], in [4] and in assay [9] was “inactive” each time. Further, in assay [5], the compound was classed as inactive.

`C=C1C[C@@]23CC[C@H]4[C@@](C)(CCC[C@@]4(C)C(=O)OC4OC(CO)C(O)C(O)C4O)[C@@H]2CC[C@]1(OC1OC(CO)C(O)C(O)C1OC1OC(CO)C(O)C(O)C1O)C3` (stereo partly drawn): the compound was classed as inactive in assay [12] and in [5]. Further, the Potency entry in assay [1], in assay [2], in assay [3] and in assay [4] was “inactive” each time.

On to `O=c1cc(O)cc(/C=C/c2ccc(O)c(O)c2)o1`, for which the Potency entry in assay [11], in assay [1], in assay [2], in assay [3] and in assay [4] was “inactive” throughout.

`C=C/C(C)=C/C/C=C(\C)CCC=C(C)C`: the Potency result in [1], in assay [2], in assay [3], in assay [4] and in [9] was “inactive” each time. In assay [5], the call was inactive.

With `CCCCCCCCCCCCCC(=O)OCC(O)CO` (stereo not drawn), the Potency entry in assay [1], in assay [2], in assay [3], in assay [4] and in assay [9] was “inactive” in each case. Besides, the outcome in [5] was inactive.

With `CCCCCCCCCC[Si](C)(C)CCC(=O)NC(Cc1ccc(C)cc1)c1ccccc1` (stereo not drawn), the Potency result in assay [11], in [1], in assay [2], in assay [3] and in assay [4] was “inactive” throughout. The result in [12] was inactive.

Take `c1ccc(C2CN3CCSC3=N2)cc1` (stereo not drawn): the Potency entry in [11], in [1], in [2], in assay [3] and in assay [4] was “inactive” in each case.

Consider `O=C1C2C=CC=CC2=NC(=S)N1CCN1CCC(=C(c2ccc(F)cc2)c2ccc(F)cc2)CC1` (stereo not drawn), for which the Potency entry in assay [11], in assay [1], in assay [2], in [3] and in [4] was “inactive” each time. Also, the result in assay [12] was inactive.

On to `NC1(C(=O)O)CCc2cc(C(=O)O)ccc21` (stereo not drawn), for which the Potency entry in assay [11], in assay [1], in assay [2], in [3] and in assay [4] was “inactive” each time. Besides, the call in [12] was inactive.

For `OC(CN1CCN(c2cccc(Cl)c2)CC1)C(c1ccccc1)c1ccccc1` (stereo not drawn), the Potency result in assay [11], in assay [1], in assay [2], in assay [3] and in assay [4] was “inactive” throughout. Also, in assay [12], the outcome was inactive.

Regarding `O=C(O)[C@H]1NCCC[C@H]1C(=O)O`, the Potency entry in assay [11], in assay [1], in [2], in [3] and in assay [4] was “inactive” in each case. In [12], the compound was classed as inactive.

As for `CCCCOc1cc(CC2CNC(=O)N2)ccc1OC` (stereo not drawn), the Potency entry in assay [11], in assay [1], in [2], in [3] and in assay [4] was “inactive” in each case. Further, in assay [12], the compound was called inactive.

For `COc1ccc2c(c1)CCC1C2CC[C@@]2(C)C1CC[C@@H]2NCCCCCCN1C(=O)C=CC1=O` (stereo partly drawn), the Potency entry in assay [11], in [13], in [1], in assay [2], in assay [3] and in [4] was “inactive” throughout. The compound was called inactive in assay [12].
